tim23-1 inh – tim23-1 yeast growth inhibition; S. cerevisiae tim23-1 growth, BacTiter-Glo luminescence, 24 h; inhibition, % at 20 µM; actives 1.3% (n = 330,000);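 active means growth inhibition of the mutant yeast at or above 50%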;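 further: temperature-sensitive mutant grown at 25 °C; plate controls were DMSO-treated mutant yeast for no effect and medium wells lacking yeast for full effect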
TIM10 inh – inhibits growth of TIM10 yeast strain; actives 1.4% (n = 330,000); inhibition, % at 10 µM; AID 463195; S. cerevisiae TIM10 strain growth, BacTiter-Glo luminescence, 24 h;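 active means inhibition of 40% or more at the single tested concentration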;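 further: wild-type TIM10 isogenic control strain grown at permissive 25 °C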
V-ATPase pHluor – yeast V-ATPase proton transport regulation by pHLuorin. response, % at 10 µM. S. cerevisiae, pHLuorin cytosolic pH fluorescence. actives 0.37% (n = 350,000). AID 504577; in the data active means response mostly above about 7.3%, no sharp cut-off; inactive means mostly below about 5.4%; further: actives read high
NLRP3 yeast inh – NALP3 inhibition in yeast; AID 2825; inhibition, % at 10 µM; actives 0.39% (n = 330,000); Yeast reconstituted NLRP3/ASC/caspase-1, beta-gal luminescence, 24 h;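 active means inhibition of 50% or more; inactive means inhibition below 50%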;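 further: plate controls were induced DMSO wells for no effect and uninduced yeast grown without galactose for full effect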
tim10-1 inh – tim10-1 yeast growth inhibition. S. cerevisiae tim10-1 ts strain growth, BacTiter-Glo, 24 h. inhibition, % at 20 µM. actives 2.2% (n = 330,000). AID 463190;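 active means inhibition of at least 40%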;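 further: mutant grown at 25 °C; 0% = DMSO wells with yeast and 100% = wells holding no yeast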
NALP1 inh – blocks the NALP1 inflammasome reconstituted in yeast | S. cerevisiae NALP1/ASC/caspase-1 growth, X-gal OD620, 72 h | inhibition, % at 10 µM | actives 0.61% (n = 280,000) | AID 2071; in the data active means inhibition mostly above about 24%, no sharp cut-off; inactive means mostly below about 32%
tim10-1 confirm – tim10-1 yeast growth inhibition, confirmed. shares compounds with tim10-1 inh. S. cerevisiae tim10-1 ts strain growth, BacTiter-Glo, 24 h. inhibition, % at 20 µM. actives 56% (n = 7,400);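 active means inhibition of yeast growth at or above a set limit in either of two repeat tests at 20 µM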;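 further: tim10-1 mutant grown at permissive 25 °C to find synthetic lethal compounds; 0% = DMSO yeast wells and 100% = medium wells without yeast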
TIM10 conf – confirmation of TIM10 yeast growth inhibitors | shares compounds with TIM10 inh | S. cerevisiae tim10 strain growth, BacTiter-Glo luminescence, 24 h | inhibition, % at 10 µM | actives 63% (n = 4,600) | AID 463215;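 active means inhibition of yeast growth at or above a set limit in either of two replicates at 10 µM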;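 further: this counterscreen used the strain with wild-type TIM10; 0% = yeast with DMSO and 100% = medium wells lacking yeast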
tim23-1 conf – tim23-1 yeast growth inhibition, confirmed; AID 463218; actives 83% (n = 4,400); S. cerevisiae tim23-1 growth, BacTiter-Glo luminescence, 24 h; shares compounds with tim23-1 inh; inhibition, % at 20 µM;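 active means inhibition above about 39% in either of two replicate wells at 20 µM, limit read from the data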;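 further: temperature-sensitive tim23-1 mutant grown at 25 °C; 0% = DMSO wells with yeast and 100% = medium wells without yeast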
Active calls of the source: *; . = no result given. Sampled rows, rich in hits. Any-hit rate of the full collection: about 4.2%.

SMILES | tim23-1 inh | TIM10 inh | V-ATPase pHluor | NLRP3 yeast inh | tim10-1 inh | NALP1 inh | tim10-1 confirm | TIM10 conf | tim23-1 conf
Cc1cc2cc(C=C(C#N)C#N)c(Cl)nc2cc1C | 62* | 38 | 3 | 18 | 55* | 60* | 56* | . | 66*
CCNC(=S)NNC(=O)c1cc(-c2cccc(C)c2)nc2ccccc12 | 73* | 55* | -1 | 2 | 82* | -12 | 79* | 41* | 72*
C[C@@H]1CN([C@H](C)CO)S(=O)(=O)c2ccc(C#Cc3ccccc3)cc2O[C@@H]1CN(C)C(=O)CN(C)C | . | . | -2 | . | . | . | . | . | .
CCn1c(SCC(=O)Nc2cc(C)on2)nc2c(c1=O)SCC2 | 9 | -3 | 6 | 23 | 9 | 7 | . | . | .
CN1/C(=C\C(=S)NC(=O)c2cccc(Br)c2)C(C)(C)c2ccccc21 | 36 | 29 | -1 | 15 | 30 | 6 | . | . | .
O=C(Cc1ccc(Br)cc1)N(Cc1ccccc1)c1ccccn1 | -5 | 0 | -1 | 5 | 19 | -7 | . | . | .
Cc1cc(C)c2sc(NC(=O)C3=COCCO3)nc2c1 | 53* | 43* | 0 | 22 | 45* | 7 | 35* | 31 | 40*
COc1ccc2oc(C(=O)NNC(=O)c3ccc(F)cc3)c(C)c2c1 | -4 | -4 | 1 | 32 | -15 | . | . | . | .
COc1ccc(NC(=O)c2ccc(Oc3ncccn3)cc2)cc1 | -1 | -5 | 1 | 0 | 9 | -20 | . | . | .
CS/C(N)=N/N=C/c1cc(Br)cc(Br)c1O | 76* | 71* | -2 | 35 | 47* | 7 | 61* | 61* | 79*
O=c1c2ccccc2c(-c2ccc(O)cc2)nn1-c1cccc(C(F)(F)F)c1 | 57* | 53* | 2 | 6 | 42* | 17 | 36* | -6 | 56*
Cc1[nH]n(-c2ccccc2)c(=O)c1C(C[N+](=O)[O-])c1ccccc1Cl (centres undefined) | 74* | 44* | 0 | 27 | 61* | 22 | 59* | 56* | 75*
CC(C)(C)c1ccc(CN2N=Nc3ccccc3S2(=O)=O)cc1 | 63* | 60* | 0 | 11 | 72* | 12 | 64* | -1 | 28
Cc1[nH]n(-c2ccccc2)c(=O)c1/C=C1/C=c2ccccc2=N1 | . | . | 1 | . | . | 11 | . | . | .
CC1=NOC(=O)/C1=C\c1ccc(-c2cc(Cl)ccc2Cl)o1 | 79* | 14 | 7 | 1 | 51* | 3 | 14 | . | 68*
CC1=CCC(C(=O)O)(C(=O)N/N=C/c2cccnc2)C(c2ccccc2)C1 (centres undefined) | -10 | 11 | 0 | 16 | 17 | -17 | . | . | .
O=C1c2ccccc2-c2onc3ccc(Oc4ccccc4)c1c23 | 77* | 57* | -2 | 41 | 76* | -4 | 59* | 68* | 85*
CC(Sc1nc(N)cc(N)n1)C(=O)NCCC1=CCCCC1 (centres undefined) | 10 | -5 | 1 | 15 | 6 | . | . | . | .
Cc1cc(C)cc(NC(=O)COC(=O)CCc2ccc(S(=O)(=O)N3CCOCC3)cc2)c1 | 18 | -14 | 3 | 9 | -5 | -4 | . | . | .
N#C/C(=C\c1cccnc1)C(=O)Nc1cccc2ccccc12 | 77* | 60* | 3 | 11 | 61* | 12 | 58* | 73* | 78*
COc1cccc(/C=C/C(=O)NCc2cn3cc(Cl)ccc3n2)c1 | -7 | 12 | -1 | 5 | -8 | -26 | . | . | .
CCOc1ccccc1NC(=O)c1nc(S(=O)(=O)Cc2cccc(C)c2)ncc1Cl | 81* | 41* | 3 | 43 | 44* | 9 | 44* | 71* | 83*
c1cncc(-c2nnc(-c3cccnc3)nn2)c1 | 54* | 36 | 6 | -14 | 50* | 26 | 40* | . | 56*

Bioassay records deposited in PubChem by several laboratories.
